# From the supplement of paper PMC8728848
# The full list was thinned out, with the strongest signals kept by preference.
# B1: MpL2 (Macrolepiota procera) (protein)
# chain: MSTQVSSGQTYKITNVKAGTVIRLSGEDNKSIIGYPYHSGKNQQWTFNWTGKAWTLRSASSGSYLGIEGTPADGTRLVAVNDPFEWHIWRDEANENAFRIFVPFTNYNLDLSGYGDTTPGTPVQLWWTWEGLHQTWTIDRP
# Tests used:
# Assay in all cases: glycan array binding signal (z-score within array); higher = stronger binding
# Conditions in all cases: glycan notation: IUPAC condensed, linker removed; mutation: D22R
# [1] = target: GalNAc4S6S(b1-4)GlcNAc
# Method in brief: (§1)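 From the Consortium for Functional Glycomics database, 3228 arrays were curated, keeping only those whose protein sequence was available. Binding is given as a within-array Z-score averaged across arrays sharing a protein sequence and across linkers. Negative Z-scores can be read as non-binding.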
# [2] = target: GlcA(b1-6)Gal
# Method in brief: as §1
# [3] = target: GlcNAc(a1-4)Gal(b1-4)GlcNAc(b1-3)Gal(b1-4)GlcNAc(b1-3)Gal(b1-4)GlcNAc
# Method in brief: as §1
# [4] = target: GlcNAc(b1-3)Fuc
# Method in brief: as §1
# [5] = target: GlcNAc(b1-3)Gal
# Method in brief: as §1
# [6] = target: GlcNAc(b1-3)Gal(b1-4)GlcNAc(b1-2)[GlcNAc(b1-3)Gal(b1-4)GlcNAc(b1-6)]Man(a1-6)[GlcNAc(b1-3)Gal(b1-4)GlcNAc(b1-2)Man(a1-3)]Man(b1-4)GlcNAc(b1-4)GlcNAc
# Method in brief: as §1
# [7] = target: GlcNAc(b1-3)Gal(b1-4)GlcNAc(b1-3)Gal(b1-4)GlcNAc(b1-3)Gal(b1-4)GlcNAc(b1-3)Gal(b1-4)GlcNAc(b1-2)[GlcNAc(b1-3)Gal(b1-4)GlcNAc(b1-3)Gal(b1-4)GlcNAc(b1-3)Gal(b1-4)GlcNAc(b1-3)Gal(b1-4)GlcNAc(b1-6)]Man(a1-6)[GlcNAc(b1-3)Gal(b1-4)GlcNAc(b1-3)Gal(b1-4)GlcNAc(b1-3)Gal(b1-4)GlcNAc(b1-3)Gal(b1-4)GlcNAc(b1-2)Man(a1-3)]Man(b1-4)GlcNAc(b1-4)[Fuc(a1-6)]GlcNAc
# Method in brief: as §1
# [8] = target: GlcNAc(b1-3)Gal(b1-4)GlcNAc(b1-6)[GlcNAc(b1-3)]Gal(b1-4)GlcNAc
# Method in brief: as §1
# [9] = target: GlcNAc(b1-3)GalNAc
# Method in brief: as §1
# [10] = target: GlcNAc(b1-4)[GlcNAc(b1-6)]GalNAc
# Method in brief: as §1
# [11] = target: GlcNAc(b1-6)Gal(b1-4)GlcNAc
# Method in brief: as §1
# [12] = target: Neu5Ac(a2-3)Gal(b1-3)GlcNAc(b1-2)Man(a1-3)[GlcNAc(b1-4)][Neu5Ac(a2-3)Gal(b1-3)GlcNAc(b1-2)Man(a1-6)]Man(b1-4)GlcNAc(b1-4)GlcNAc
# Method in brief: as §1
# [13] = target: Neu5Ac(a2-3)Gal(b1-3)[Neu5Ac(a2-6)]GlcNAc(b1-3)[Fuc(a1-3)[Gal(b1-4)]GlcNAc(b1-6)]Gal(b1-4)Glc
# Method in brief: as §1
# [14] = target: Neu5Ac(a2-3)Gal(b1-3)]Neu5Ac(a2-3)Gal(b1-4)]GlcNAc
# Method in brief: as §1
# [15] = target: Neu5Ac(a2-3)Gal(b1-4)GlcNAc(b1-2)[Neu5Ac(a2-3)Gal(b1-4)GlcNAc(b1-4)]Man(a1-3)[GlcNAc(b1-4)][Neu5Ac(a2-3)Gal(b1-4)GlcNAc(b1-4)Man(a1-6)]Man(b1-4)GlcNAc(b1-4)GlcNAc
# Method in brief: as §1
# [16] = target: Neu5Ac(a2-3)Gal(b1-4)GlcNAc(b1-3)Gal(b1-4)[Fuc(a1-3)]GlcNAc
# Method in brief: as §1
# [17] = target: Neu5Ac(a2-3)Gal(b1-4)[Fuc(a1-3)]GlcNAc(b1-3)Gal(b1-4)[Fuc(a1-3)]GlcNAc(b1-3)Gal(b1-4)[Fuc(a1-3)]GlcNAc
# Method in brief: as §1
# [18] = target: Neu5Ac(a2-6)Gal(b1-4)GlcNAc(b1-2)Man
# Method in brief: as §1
# [19] = target: Neu5Ac(a2-6)Gal(b1-4)GlcNAc(b1-3)Gal(b1-3)GlcNAc
# Method in brief: as §1
# [20] = target: Neu5Ac(a2-6)Gal(b1-4)GlcNAc(b1-3)Gal(b1-4)GlcNAc(b1-3)Gal(b1-4)GlcNAc(b1-2)Man(a1-3)[Neu5Ac(a2-6)Gal(b1-4)GlcNAc(b1-3)Gal(b1-4)GlcNAc(b1-3)Gal(b1-4)GlcNAc(b1-2)Man(a1-6)]GalNAc
# Method in brief: as §1
# [21] = target: Neu5Ac(a2-6)Gal(b1-4)GlcNAc(b1-3)Gal(b1-4)GlcNAc(b1-3)[Neu5Ac(a2-6)Gal(b1-4)GlcNAc(b1-3)Gal(b1-4)GlcNAc(b1-6)]GalNAc
# Method in brief: as §1
# [22] = target: Neu5Ac(a2-6)Gal(b1-4)GlcNAc(b1-3)GalNAc
# Method in brief: as §1
# [23] = target: Neu5Ac(a2-6)Gal(b1-4)GlcNAc(b1-6)[Gal(b1-3)]GalNAc
# Method in brief: as §1
# [24] = target: Neu5Ac(a2-6)GalNAc
# Method in brief: as §1
# [25] = target: Neu5Ac(a2-8)Neu5Ac(a2-8)Neu5Ac(a2-3)[GalNAc(b1-4)]Gal(b1-4)Glc
# Method in brief: as §1
# [26] = target: Neu5Ac(b2-6)Gal(b1-4)GlcNAc
# Method in brief: as §1
binder,measurement,setting,value
B1,glycan array binding signal (z-score),[1],-0.021
same,glycan array binding signal (z-score),[2],9.35
same,glycan array binding signal (z-score),[3],-0.264
same,glycan array binding signal (z-score),[4],0.069
same,glycan array binding signal (z-score),[5],-0.201
same,glycan array binding signal (z-score),[6],1.11
same,glycan array binding signal (z-score),[7],0.58
same,glycan array binding signal (z-score),[8],-0.264
same,glycan array binding signal (z-score),[9],-0.361
same,glycan array binding signal (z-score),[10],-0.082
same,glycan array binding signal (z-score),[11],-0.168
same,glycan array binding signal (z-score),[12],0.519
same,glycan array binding signal (z-score),[13],0.292
same,glycan array binding signal (z-score),[14],-0.346
same,glycan array binding signal (z-score),[15],-0.638
same,glycan array binding signal (z-score),[16],-0.58
same,glycan array binding signal (z-score),[17],-0.574
same,glycan array binding signal (z-score),[18],-0.185
same,glycan array binding signal (z-score),[19],0.558
same,glycan array binding signal (z-score),[20],2.64
same,glycan array binding signal (z-score),[21],2.97
same,glycan array binding signal (z-score),[22],-0.516
same,glycan array binding signal (z-score),[23],-0.069
same,glycan array binding signal (z-score),[24],-0.42
same,glycan array binding signal (z-score),[25],0.163
same,glycan array binding signal (z-score),[26],0.011
